# Test results taken from PubChem BioAssay (NCI).
# Values joined by “and” are separate entries in the source; they are usually repeats but may differ in a detail not shown here. Equal entries are not always repeated. About 79,000 compounds went through this panel and 15% of them were active in at least one assay; those are over-represented in the sample as a whole. The source holds several records for some structures; these can differ, active in one and inactive in another. Active and inactive are the calls of the source. Rule as the data show it: active = growth inhibition above about 70%; inactive = the rest.
# Experiments:
# [1] = NCI Yeast Anticancer Drug Screen. Data for the rad50 strain (AID 155);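 also: 0% = growth of vehicle-only cultures of the same strain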; settings: S. cerevisiae rad50 strain growth inhibition, stronger effect = higher value
# In short: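 Growth of the mutant yeast was measured after compound exposure and referenced to vehicle-treated cultures.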
# [2] = NCI Yeast Anticancer Drug Screen. Data for the mec2-1 strain (AID 157); settings: S. cerevisiae mec2-1 strain, stronger effect = higher value
# In short: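 Vehicle-treated cultures served as reference for growth inhibition of compound-exposed mec2-1 yeast.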
# [3] = NCI Yeast Anticancer Drug Screen. Data for the sgs1 mgt1 strain (AID 161);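 also: 0% = growth of cultures given vehicle only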; settings: S. cerevisiae sgs1 mgt1 strain, stronger effect = higher value
# In short: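 Read-out: growth inhibition vs vehicle controls. Cells: mutant yeast strain deficient in DNA damage repair.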
# [4] = NCI Yeast Anticancer Drug Screen. Data for the cln2 rad14 strain (AID 165);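 also: 0% = growth equal to vehicle treated cultures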; settings: S. cerevisiae cln2 rad14 strain, stronger effect = higher value
# In short: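 Each compound was tested on cln2 rad14 yeast. Inhibition of growth was calculated against vehicle-exposed controls.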
# [5] = NCI Yeast Anticancer Drug Screen. Data for the bub3 strain (AID 167); settings: S. cerevisiae bub3 mutant strain, stronger effect = higher value
# In short: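 Whole-cell yeast assay. The mutant strain was incubated with compounds, and growth inhibition was determined by comparison with vehicle-treated cells.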
# [6] = NCI Yeast Anticancer Drug Screen. Data for the mlh1 rad18 strain (AID 175); settings: S. cerevisiae mlh1 rad18 strain growth inhibition, stronger effect = higher value
# In short: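 Vehicle-treated cultures served as the reference for growth inhibition in a yeast strain carrying DNA damage repair alterations exposed to each compound.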
# [7] = at 5.0 µM (retest, dose inferred, filed as 0.5)
# [8] = at 50.0 µM (retest, dose inferred, filed as 5.0)
structure (smiles),measurement,setting,value
Cc1cc(SC#N)ccc1O,growth inhibition,[1]; [7],13% (inactive) and 4% (inactive) and -2% (inactive)
same,growth inhibition,[1]; [8],91% (active)
same,growth inhibition,[1]; at 50.0 µM,92.6% (active) and 86.2% (active) and 91.6% (active)
same,growth inhibition,[2]; [7],-1% (inactive) and -7% (inactive) and -6% (inactive)
same,growth inhibition,[2]; [8],83% (active) and 90% (active) and 62% (inactive)
same,growth inhibition,[2]; at 50.0 µM,90% (active) and 87.1% (active)
same,growth inhibition,[3]; [7],-2% (inactive) and 6% (inactive)
same,growth inhibition,[3]; [8],92% (active) and 77% (active) and 63% (inactive)
same,growth inhibition,[3]; at 50.0 µM,95.2% (active) and 85.7% (active) and 75% (active)
same,growth inhibition,[4]; [7],-1% (inactive) and 26% (inactive) and -3% (inactive)
same,growth inhibition,[4]; [8],64% (inactive) and 91% (active) and 71% (active)
same,growth inhibition,[4]; at 50.0 µM,32.8% (inactive) and 83.2% (active) and 70% (inactive)
same,growth inhibition,[5]; [7],15% (inactive) and 2% (inactive) and 13% (inactive)
same,growth inhibition,[5]; [8],94% (active) and 80% (active)
same,growth inhibition,[5]; at 50.0 µM,91.3% (active) and 88.4% (active) and 95% (active)
same,growth inhibition,[6]; [7],9% (inactive) and -4% (inactive) and 1% (inactive)
same,growth inhibition,[6]; [8],95% (active) and 87% (active)
same,growth inhibition,[6]; at 50.0 µM,96.4% (active) and 86.3% (active) and 95.6% (active)
